From PubChem BioAssay AID1159580 (chemical genetic matrix, 2015)
Values joined by “and” are separate entries in the source; they are usually repeats but may differ in a detail not shown here. Identical values can stand only once. In all, about 5,500 compounds went through this assay and about 2,000 (36%) were called active. Roughly 18% stayed inconclusive and do not appear here. No stated cut-off is given here; in the data, active means normalized growth mostly below about 0.91 (no sharp cut-off); inconclusive means no clear call, values can overlap the other calls; inactive means mostly above about 0.92. This is one part of the list.

Assay: chemical genetic growth profiling, strain panel (AID 1159580);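 further: tested at 20 µM; growth read once vehicle control cultures reached saturation at 30 °C; 1 = growth at the plate median or of vehicle wells; lower values mean less growth of the strain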
Conditions: growth OD

Measured: normalized growth

NC1CC1c1ccccc1 (stereo not drawn)
inactive: S. cerevisiae deletion strains, locus YAL013W, strain DEP1, active compounds read low 1.02 | S. cerevisiae deletion strains, locus YAL040C, strain CLN3, active compounds read low 0.989 | S. cerevisiae deletion strains, locus YBR021W, strain FUR4, active compounds read low 1.02 | S. cerevisiae deletion strains, locus YBR229C, strain ROT2, active compounds read low 1.02 | S. cerevisiae deletion strains, locus YCL029C, strain bik1, active compounds read low 0.985 | S. cerevisiae deletion strains, locus YCL061C, strain MRC1 (second series), active compounds read low 1.01 | S. cerevisiae deletion strains, locus YDL035C, strain GPR1, active compounds read low 1.02 | S. cerevisiae deletion strains, locus YDL074C, strain BRE1, active compounds read low 1.05 | S. cerevisiae deletion strains, locus YDL101C, strain DUN1, active compounds read low 1.03 | S. cerevisiae deletion strains, locus YDL134C, strain PPH21, active compounds read low 1.02 | S. cerevisiae deletion strains, locus YDL185W, strain tfp1, active compounds read low 0.989 | S. cerevisiae deletion strains, locus YDL192W, strain arf1, active compounds read low 0.988 | S. cerevisiae deletion strains, locus YDR101C, strain arx1, active compounds read low 0.976 | S. cerevisiae deletion strains, locus YDR150W, strain NUM1, active compounds read low 1.02 | S. cerevisiae deletion strains, locus YDR162C, strain NBP2, active compounds read low 1.03 | S. cerevisiae deletion strains, locus YDR318W, strain mcm21, active compounds read low 0.979 | S. cerevisiae deletion strains, locus YDR363W, strain ESC2, active compounds read low 0.946 | S. cerevisiae deletion strains, locus YDR388W, active compounds read low 0.981 | S. cerevisiae deletion strains, locus YDR502C, strain sam2, active compounds read low 0.995 | S. cerevisiae deletion strains, locus YEL061C, strain CIN8, active compounds read low 1.01 | S. cerevisiae deletion strains, locus YER002W, strain NOP16, active compounds read low 1.02 | S. cerevisiae deletion strains, locus YER110C, active compounds read low 0.981 | S. cerevisiae deletion strains, locus YER155C, strain BEM2, active compounds read low 1.01 | S. cerevisiae deletion strains, locus YER167W, strain BCK2, active compounds read low 1.01 | S. cerevisiae deletion strains, locus YGL078C, strain dbp3, active compounds read low 0.988 | S. cerevisiae deletion strains, locus YGL086W, strain mad1, active compounds read low 0.975 | S. cerevisiae deletion strains, locus YGL248W, strain PDE1, active compounds read low 1.03 | S. cerevisiae deletion strains, locus YGR078C, strain PAC10, active compounds read low 1.02 | S. cerevisiae deletion strains, locus YGR135W, strain pre9, active compounds read low 0.994 | S. cerevisiae deletion strains, locus YGR229C, strain SMI1, active compounds read low 1.02 | S. cerevisiae deletion strains, locus YGR252W, strain gcn5, active compounds read low 0.922 | S. cerevisiae deletion strains, locus YHR030C, strain SLT2, active compounds read low 1.01 | S. cerevisiae deletion strains, locus YHR079C, strain IRE1 (second series), active compounds read low 0.981 | S. cerevisiae deletion strains, locus YHR094C, strain hxt1, active compounds read low 0.99 | S. cerevisiae deletion strains, locus YHR129C, strain ARP1, active compounds read low 1.02 | S. cerevisiae deletion strains, locus YHR200W, strain rpn10, active compounds read low 0.991 | S. cerevisiae deletion strains, locus YIL066C, strain RNR3, active compounds read low 1.02 | S. cerevisiae deletion strains, locus YIL073C, strain SPO22, active compounds read low 0.972 | S. cerevisiae deletion strains, locus YIL125W, strain kgd1, active compounds read low 0.987 | S. cerevisiae deletion strains, locus YIR030C, strain dcg1, active compounds read low 0.993 | S. cerevisiae deletion strains, locus YJL095W, strain BCK1, active compounds read low 1.03 | S. cerevisiae deletion strains, locus YJL134W, strain LCB3, active compounds read low 1.02 | S. cerevisiae deletion strains, locus YJL168C, strain set2, active compounds read low 0.988 | S. cerevisiae deletion strains, locus YJL187C, strain SWE1 (second series), active compounds read low 1.02 | S. cerevisiae deletion strains, locus YJR043C, strain POL32, active compounds read low 0.992 | S. cerevisiae deletion strains, locus YJR075W, strain HOC1, active compounds read low 1.01 and 1.03 | S. cerevisiae deletion strains, locus YKL009W, strain mrt4, active compounds read low 1.01 | S. cerevisiae deletion strains, locus YKL068W, active compounds read low 0.997 | S. cerevisiae deletion strains, locus YKL085W, strain MDH1 (second series), active compounds read low 1.03 | S. cerevisiae deletion strains, locus YKL085W, strain MDH1, active compounds read low 1.03 | S. cerevisiae deletion strains, locus YKL190W, strain CNB1, active compounds read low 1.02 | S. cerevisiae deletion strains, locus YKR001C, strain vps1, active compounds read low 0.987 | S. cerevisiae deletion strains, locus YLR039C, strain RIC1, active compounds read low 1.06 | S. cerevisiae deletion strains, locus YLR058C, strain SHM2, active compounds read low 1.02 | S. cerevisiae deletion strains, locus YLR102C, strain apc9, active compounds read low 0.996 | S. cerevisiae deletion strains, locus YLR262C, strain YPT6, active compounds read low 1.05 | S. cerevisiae deletion strains, locus YLR268W, strain sec22, active compounds read low 0.989 | S. cerevisiae deletion strains, locus YLR330W, strain CHS5, active compounds read low 1.01 | S. cerevisiae deletion strains, locus YLR342W, strain FKS1 (second series), active compounds read low 0.994 | S. cerevisiae deletion strains, locus YLR371W, strain rom2, active compounds read low 0.984 | S. cerevisiae deletion strains, locus YLR418C, strain cdc73, active compounds read low 0.992 | S. cerevisiae deletion strains, locus YML016C, strain PPZ1, active compounds read low 1.03 | S. cerevisiae deletion strains, locus YML032C, strain rad52, active compounds read low 0.975 | S. cerevisiae deletion strains, locus YML124C, strain tub3, active compounds read low 0.997 | S. cerevisiae deletion strains, locus YMR078C, strain ctf18, active compounds read low 0.981 | S. cerevisiae deletion strains, locus YMR223W, strain ubp8, active compounds read low 0.972 | S. cerevisiae deletion strains, locus YMR263W, strain SAP30, active compounds read low 1.03 | S. cerevisiae deletion strains, locus YMR307W, strain GAS1, active compounds read low 0.976 and 1.01 | S. cerevisiae deletion strains, locus YNL067W, strain RPL9B, active compounds read low 1.03 | S. cerevisiae deletion strains, locus YNL128W, strain TEP1, active compounds read low 1.03 | S. cerevisiae deletion strains, locus YNL153C, strain GIM3, active compounds read low 1.03 and 0.972 | S. cerevisiae deletion strains, locus YNL175C, strain NOP13, active compounds read low 0.999 | S. cerevisiae deletion strains, locus YNL197C, strain WHI3, active compounds read low 1.01 | S. cerevisiae deletion strains, locus YNL224C, strain SQS1, active compounds read low 1 | S. cerevisiae deletion strains, locus YNL233W, strain BNI4, active compounds read low 1.02 | S. cerevisiae deletion strains, locus YNL250W, strain rad50, active compounds read low 1.01 | S. cerevisiae deletion strains, locus YNL271C, strain bni1, active compounds read low 0.978 | S. cerevisiae deletion strains, locus YNL298W, strain CLA4, active compounds read low 0.996 | S. cerevisiae deletion strains, locus YNL307C, strain MCK1, active compounds read low 0.979 | S. cerevisiae deletion strains, locus YNL322C, strain KRE1, active compounds read low 1.02 | S. cerevisiae deletion strains, locus YNR052C, strain pop2, active compounds read low 0.968 | S. cerevisiae deletion strains, locus YOL006C, strain TOP1, active compounds read low 1.09 | S. cerevisiae deletion strains, locus YOL147C, strain pex11, active compounds read low 0.989 | S. cerevisiae deletion strains, locus YOR061W, strain CKA2, active compounds read low 1.02 | S. cerevisiae deletion strains, locus YOR069W, strain VPS5, active compounds read low 1.01 | S. cerevisiae deletion strains, locus YOR083W, strain WHI5 (second series), active compounds read low 1 | S. cerevisiae deletion strains, locus YOR136W, strain idh2, active compounds read low 0.981 | S. cerevisiae deletion strains, locus YOR144C, strain elg1, active compounds read low 0.984 | S. cerevisiae deletion strains, locus YOR184W, strain ser1, active compounds read low 0.976 | S. cerevisiae deletion strains, locus YOR316C, strain cot1, active compounds read low 0.992 | S. cerevisiae deletion strains, locus YPL055C, strain LGE1, active compounds read low 1.06 and 0.992 | S. cerevisiae deletion strains, locus YPL241C, strain CIN2, active compounds read low 1.02 | S. cerevisiae deletion strains, locus YPR119W, strain clb2, active compounds read low 0.994 | S. cerevisiae deletion strains, locus YPR141C, strain kar3, active compounds read low 0.99 | S. cerevisiae deletion strains, locus YPR163C, strain tif3, active compounds read low 0.988 | S. cerevisiae deletion strains, locus YPR167C, strain met16, active compounds read low 0.985 | S. cerevisiae deletion strains, strain wtn01, active compounds read low 0.988 | S. cerevisiae strains, strain wild type, active compounds read low 1.01
